The text below walks through data of PubChem BioAssay (NCI).

A short description of assay [1]: NCI Yeast Anticancer Drug Screen. Data for the rad50 strain (AID 155).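 Note: 0% = growth of vehicle-only cultures of the same strain.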 Conditions: S. cerevisiae rad50 strain growth inhibition, hits give high values. Put shortly: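 A DNA repair-deficient yeast mutant serves as the test organism; compound-induced growth inhibition is calculated against vehicle-treated cells.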
The nature of assay [2]: NCI Yeast Anticancer Drug Screen. Data for the mec2-1 strain (AID 157). Conditions: S. cerevisiae mec2-1 strain, hits give high values. The gist of the method: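 Yeast mec2-1 mutant treated with compound. Readout: growth inhibition vs vehicle controls.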
Assay [3] in a line: NCI Yeast Anticancer Drug Screen. Data for the sgs1 mgt1 strain (AID 161).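 Note: 0% = growth of cultures given vehicle only.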 The following applies: S. cerevisiae sgs1 mgt1 strain, hits give high values. Put shortly:
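Read-out: growth inhibition vs vehicle controls. Cells: mutant yeast strain deficient in DNA damage repair.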

Assay [4] in a line: NCI Yeast Anticancer Drug Screen. Data for the cln2 rad14 strain (AID 165).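 Note: 0% = growth equal to vehicle treated cultures.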 The following applies: S. cerevisiae cln2 rad14 strain, hits give high values. Put shortly: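 cln2 rad14 yeast strain; compound exposure; growth inhibition read vs vehicle controls.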
The nature of assay [5]: NCI Yeast Anticancer Drug Screen. Data for the bub3 strain (AID 167). Conditions: S. cerevisiae bub3 mutant strain, hits give high values. The gist of the method:
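Inhibition values come from growth of compound-treated mutant yeast normalised to vehicle-treated controls.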

Assay [6] can be described thus: NCI Yeast Anticancer Drug Screen. Data for the mlh1 rad18 strain (AID 175). The following applies: S. cerevisiae mlh1 rad18 strain growth inhibition, hits give high values. The gist of the method:
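Yeast w/ defined DNA-repair lesions; compound exposure; growth vs vehicle controls → % inhibition.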

[7] abbreviates: at 5.0 µM (retest, dose inferred, filed as 0.5).
Where [8] appears, read: at 50.0 µM (retest, dose inferred, filed as 5.0).

About 79,000 compounds went through this panel and 15% of them were active in at least one assay; those are over-represented in the sample as a whole. A number with no mark means an inactive call. Calls of active or inactive are those of the source. Cut-off read from the data, not from the text of the source: active = growth inhibition above about 70%; inactive = the rest.

With `COc1cc(C(CC(=O)N(CCCl)CCCl)c2ccc3c(c2)OCO3)cc(OC)c1OC` (stereo not given), the growth inhibition in assay [1] (setting [7]) was 3%; in assay [1] (setting [8]), 0%; in assay [1] (at 50.0 µM), 6.9%; in assay [2] (setting [7]) it was 0%; in assay [2] (setting [8]), -2%; in assay [2] (at 50.0 µM), 10.1%. In addition, the growth inhibition was 13% in assay [3] (setting [7]); 2% in assay [3] (setting [8]); 20.8% in assay [3] (at 50.0 µM); 0% in assay [4] (setting [7]); -15% in assay [4] (setting [8]); 25.5% in assay [4] (at 50.0 µM). For the same molecule, the growth inhibition in assay [5] (setting [7]) is 2%; in assay [5] (setting [8]), -2%; in assay [5] (at 50.0 µM), -2.7%; in assay [6] (setting [7]), -2%; in assay [6] (setting [8]), 0%; in assay [6] (at 50.0 µM), 46.1%.

Take `Cc1c(=O)n(O)c2ccccc2[n+]1[O-]`: the growth inhibition is 4% in assay [1] (setting [7]); 21% in assay [1] (setting [8]); 4.05% in assay [1] (at 50.0 µM); 4% in assay [2] (setting [7]); 31% in assay [2] (setting [8]); 0.75% in assay [2] (at 50.0 µM). Besides, the growth inhibition in assay [3] (setting [7]) is 4%; in assay [3] (setting [8]), 24%; in assay [3] (at 50.0 µM), 7.3%; in assay [4] (setting [7]), 4%; in assay [4] (setting [8]), 14%; in assay [4] (at 50.0 µM), 32.5%. Moreover, the growth inhibition in assay [5] (setting [7]) was 1%; in assay [5] (setting [8]) it was 16%; in assay [5] (at 50.0 µM), 12.6%; in assay [6] (setting [7]), 5%; in assay [6] (setting [8]), 51%; in assay [6] (at 50.0 µM) it was 16.5%.

With `CCOC(=O)C1C(O)=C(P(=O)(C2=C(O)C(C(=O)OCC)C(c3ccc(OC(C)=O)cc3)C(C(=O)O)C2=O)N(CCCl)CCCl)C(=O)C(C(=O)O)C1c1ccc(OC(C)=O)cc1` (stereo not given), the growth inhibition was 16% in assay [1] (setting [7]); 86% (active) in assay [1] (setting [8]); 45.6% in assay [1] (at 50.0 µM); 1% in assay [2] (setting [7]); 85% (active) in assay [2] (setting [8]); 71.8% (active) in assay [2] (at 50.0 µM). In addition, the growth inhibition in assay [3] (setting [7]) was 11%; in assay [3] (setting [8]), 95% (active); in assay [3] (at 50.0 µM), 52%; in assay [4] (setting [7]), -5%; in assay [4] (setting [8]), 73% (active); in assay [4] (at 50.0 µM), 66.2%. Further, the growth inhibition was -4% in assay [5] (setting [7]); 90% (active) in assay [5] (setting [8]); 54.4% in assay [5] (at 50.0 µM); 20% in assay [6] (setting [7]); 92% (active) in assay [6] (setting [8]); 61.2% in assay [6] (at 50.0 µM).

As to `Nc1ccc([As]=[As]c2ccc(N)cc2)cc1` (stereo not given), the growth inhibition in assay [1] (setting [7]) was -14%; in assay [1] (setting [8]), 71% (active); in assay [1] (at 50.0 µM), 73.7% (active); in assay [2] (setting [7]) it was 2%; in assay [2] (setting [8]), 91% (active); in assay [2] (at 50.0 µM) it was 96.6% (active). Besides, the growth inhibition is -16% in assay [3] (setting [7]); 68% in assay [3] (setting [8]); 50.2% in assay [3] (at 50.0 µM); 2% in assay [4] (setting [7]); 67% in assay [4] (setting [8]); 91.2% (active) in assay [4] (at 50.0 µM). The growth inhibition was 3% in assay [5] (setting [7]); 91% (active) in assay [5] (setting [8]); 97.2% (active) in assay [5] (at 50.0 µM); -1% in assay [6] (setting [7]); 86% (active) in assay [6] (setting [8]); 90.8% (active) in assay [6] (at 50.0 µM).

`CC(=O)OC1CC[C@@]2(C)C(=CC[C@@H]3[C@@H]2CC[C@]2(C)C(OC(C)=O)[C@H](n4ccnc4)C[C@@H]32)C1` (stereo not given in full): the growth inhibition in assay [1] (setting [7]) is 22%; in assay [1] (setting [8]), 84% (active); in assay [1] (at 50.0 µM), 71.8% (active); in assay [2] (setting [7]) it was 8%; in assay [2] (setting [8]), 52%; in assay [2] (at 50.0 µM) it was 62.8%. Further, the growth inhibition in assay [3] (setting [7]) is 14%; in assay [3] (setting [8]), 78% (active); in assay [3] (at 50.0 µM) it was 75.2% (active); in assay [4] (setting [7]) it was 9%; in assay [4] (setting [8]) it was 58%; in assay [4] (at 50.0 µM), 69.9%. For the same molecule, the growth inhibition in assay [5] (setting [7]) is -43%; in assay [5] (setting [8]) it was 74% (active); in assay [5] (at 50.0 µM), 77% (active); in assay [6] (setting [7]), 17%; in assay [6] (setting [8]) it was 56%; in assay [6] (at 50.0 µM) it was 91.2% (active).

`Oc1c(O)c(Br)c(Br)c(Br)c1Br`: the growth inhibition in assay [1] (setting [7]) is 97% (active); in assay [1] (setting [8]) it was 98% (active); in assay [1] (at 50.0 µM) it was 91.2% (active); in assay [2] (setting [7]) it was 99% (active); in assay [2] (setting [8]), 99% (active); in assay [2] (at 50.0 µM) it was 93.5% (active). Further, the growth inhibition in assay [3] (setting [7]) was 99% (active); in assay [3] (setting [8]), 99% (active); in assay [3] (at 50.0 µM) it was 93.5% (active); in assay [4] (setting [7]), 98% (active); in assay [4] (setting [8]), 99% (active); in assay [4] (at 50.0 µM) it was 93% (active). Further, the growth inhibition in assay [5] (setting [7]) was 98% (active); in assay [5] (setting [8]) it was 98% (active); in assay [5] (at 50.0 µM), 91.8% (active); in assay [6] (setting [7]), 98% (active); in assay [6] (setting [8]) it was 99% (active); in assay [6] (at 50.0 µM), 91.8% (active).

For `CC(=O)Nc1c2sscc-2n(C)c1=O`, the growth inhibition in assay [1] (setting [7]) was 98% (active); in assay [1] (setting [8]) it was 99% (active); in assay [1] (at 50.0 µM) it was 93.2% (active); in assay [2] (setting [7]) it was 99% (active); in assay [2] (setting [8]) it was 100% (active); in assay [2] (at 50.0 µM), 94.9% (active). Further, the growth inhibition was 99% (active) in assay [3] (setting [7]); 99% (active) in assay [3] (setting [8]); 94.6% (active) in assay [3] (at 50.0 µM); 98% (active) in assay [4] (setting [7]); 99% (active) in assay [4] (setting [8]); 93.2% (active) in assay [4] (at 50.0 µM). Besides, the growth inhibition in assay [5] (setting [7]) is 97% (active); in assay [5] (setting [8]) it was 99% (active); in assay [5] (at 50.0 µM), 94% (active); in assay [6] (setting [7]) it was 99% (active); in assay [6] (setting [8]), 99% (active); in assay [6] (at 50.0 µM), 92.7% (active).

In the case of `Oc1cc(Cl)c(Cl)cc1Cl.[Cu+2]`, the growth inhibition was 78% (active) in assay [1] (setting [7]); 96% (active) in assay [1] (setting [8]); 99% (active) in assay [1] (at 50.0 µM); 45% in assay [2] (setting [7]); 98% (active) in assay [2] (setting [8]); 98.9% (active) in assay [2] (at 50.0 µM). In addition, the growth inhibition is 48% in assay [3] (setting [7]); 70% (active) in assay [3] (setting [8]); 99.3% (active) in assay [3] (at 50.0 µM); 21% in assay [4] (setting [7]); 98% (active) in assay [4] (setting [8]); 97.7% (active) in assay [4] (at 50.0 µM). Besides, the growth inhibition was 97% (active) in assay [5] (setting [7]); 97% (active) in assay [5] (setting [8]); 99% (active) in assay [5] (at 50.0 µM); 91% (active) in assay [6] (setting [7]); 97% (active) in assay [6] (setting [8]); 99.2% (active) in assay [6] (at 50.0 µM).

`CC(=O)O.[RuH].c1ccc([PH+](c2ccccc2)c2ccccc2)cc1.c1ccc([PH+](c2ccccc2)c2ccccc2)cc1.c1ccc([PH+](c2ccccc2)c2ccccc2)cc1`: the growth inhibition was -10% in assay [1] (setting [7]); 75% (active) in assay [1] (setting [8]); 43.5% in assay [1] (at 50.0 µM); -15% in assay [2] (setting [7]); 90% (active) in assay [2] (setting [8]); 70.9% (active) in assay [2] (at 50.0 µM). The growth inhibition in assay [3] (setting [7]) was -5%; in assay [3] (setting [8]), 68%; in assay [3] (at 50.0 µM), 72.5% (active); in assay [4] (setting [7]) it was -9%; in assay [4] (setting [8]) it was 91% (active); in assay [4] (at 50.0 µM), 75% (active). Besides, the growth inhibition in assay [5] (setting [7]) was 35%; in assay [5] (setting [8]), 89% (active); in assay [5] (at 50.0 µM), 72.5% (active); in assay [6] (setting [7]) it was -20%; in assay [6] (setting [8]) it was 89% (active); in assay [6] (at 50.0 µM), 66.5%.

Regarding `COc1c[c]([Hg][O]C(C)=O)c(OC)c(NC(=O)CC(C)=O)[c]1[Hg][O]C(C)=O`, the growth inhibition is 97% (active) in assay [1] (setting [7]); 95% (active) in assay [1] (setting [8]); 89.7% (active) in assay [1] (at 50.0 µM); 99% (active) in assay [2] (setting [7]); 96% (active) in assay [2] (setting [8]); 92.5% (active) in assay [2] (at 50.0 µM). Further, the growth inhibition in assay [3] (setting [7]) is 100% (active); in assay [3] (setting [8]), 93% (active); in assay [3] (at 50.0 µM) it was 92.5% (active); in assay [4] (setting [7]) it was 43%; in assay [4] (setting [8]) it was 96% (active); in assay [4] (at 50.0 µM), 90% (active). In addition, the growth inhibition in assay [5] (setting [7]) was 99% (active); in assay [5] (setting [8]), 96% (active); in assay [5] (at 50.0 µM), 90.8% (active); in assay [6] (setting [7]) it was 95% (active); in assay [6] (setting [8]), 95% (active); in assay [6] (at 50.0 µM), 88.6% (active).
